Measured values reported in the supplement of paper PMC6555819.

Tests used:
Experiment in all cases: PBM binding z-score (relative to random genomic background probes); higher = stronger binding; sequences stand for … in GC…GCGATTGACAGCGTAGAATGAAGG
[1] = test system: FXR:RXRa (NR concentration 270 nM, RXRa partner concentration 90 nM)
Procedure, shortened: (§1)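 Random background probes are the reference for binding z-scores. These scores derive from regression-normalized fluorescence on custom Agilent 4×180K protein-binding microarrays incubated 1 h with ligand-free nuclear receptor dimers. Binding was detected with antibodies against each partner (one per run).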

[2] = test system: LXRa:RXRa (NR concentration 270 nM, RXRa partner concentration 90 nM)
Procedure, shortened: as §1

[3] = test system: LXRa homodimer (NR concentration 270 nM)
Procedure, shortened: as §1

[4] = test system: LXRb:RXRa (NR concentration 270 nM, RXRa partner concentration 90 nM)
Procedure, shortened: as §1

[5] = test system: PPARa:RXRa (NR concentration 270 nM, RXRa partner concentration 90 nM)
Procedure, shortened: as §1

[6] = test system: PPARg:RXRa (NR concentration 180 nM, RXRa partner concentration 90 nM)
Procedure, shortened: as §1

[7] = test system: PPARg:RXRa 270nM:90nM, anti-RXR (NR concentration 270 nM, RXRa partner concentration 90 nM)
Procedure, shortened: as §1

[8] = test system: PPARg:RXRa 30nM:10nM, anti-RXR (NR concentration 30 nM, RXRa partner concentration 10 nM)
Procedure, shortened: as §1

[9] = test system: PPARg:RXRa 90nM:30nM, anti-RXR (NR concentration 90 nM, RXRa partner concentration 30 nM)
Procedure, shortened: as §1

[10] = test system: PPARg:RXRa DBDmut IVT, anti-RXR (DBD mutation: RXRa K156A/R161A, NR concentration 270 nM, RXRa partner concentration 90 nM)
Procedure, shortened: as §1

[11] = test system: PPARg:RXRa IVT, anti-PPARg (NR concentration 270 nM, RXRa partner concentration 90 nM)
Procedure, shortened: as §1

[12] = test system: PPARg homodimer (NR concentration 180 nM)
Procedure, shortened: as §1

[13] = test system: PXR:RXRa (NR concentration 270 nM, RXRa partner concentration 90 nM)
Procedure, shortened: as §1

[14] = test system: PXR homodimer (NR concentration 270 nM)
Procedure, shortened: as §1

[15] = test system: RARa:RXR (NR concentration 270 nM, RXRa partner concentration 90 nM)
Procedure, shortened: as §1

[16] = test system: RARa homodimer (NR concentration 270 nM)
Procedure, shortened: as §1

[17] = test system: RARb:RXRa (NR concentration 270 nM, RXRa partner concentration 90 nM)
Procedure, shortened: as §1

| Sequence | PBM binding z-score [1] | PBM binding z-score [2] | PBM binding z-score [3] | PBM binding z-score [4] | PBM binding z-score [5] | PBM binding z-score [6] | PBM binding z-score [7] | PBM binding z-score [8] | PBM binding z-score [9] | PBM binding z-score [10] | PBM binding z-score [11] | PBM binding z-score [12] | PBM binding z-score [13] | PBM binding z-score [14] | PBM binding z-score [15] | PBM binding z-score [16] | PBM binding z-score [17] |
| --- | --- | --- | --- | --- | --- | --- | --- | --- | --- | --- | --- | --- | --- | --- | --- | --- | --- |
| TCGAGTAGGGTACGGGGGCATTCAGGGATGAAGA | 2.34 | 2.37 | 0.643 | 4.6 | 3.09 | 4.1 | 4.09 | 3.19 | 3.84 | 4.21 | 5.82 | 1.54 | 3.3 | 1.96 | 2.86 | 0.475 | 2.37 |
| TCGAGTATGTTACGGGGGCATTCAGGGATGAAGA | 2.26 | 2.6 | 0.591 | 4.72 | 2.9 | 1.94 | 3.22 | 2.44 | 3.35 | 2.87 | 3.97 | 0.827 | 2.87 | 1.12 | 2.43 | 0.107 | 2.01 |
| CCGATTAGGTTACGAGGGGGCATTCAGTGCGAAT | 2.54 | 7.34 | 1.59 | 6.42 | 3.29 | 1.45 | 2.96 | 0.437 | 2.32 | 3.12 | 3.4 | 1.22 | 4.69 | 3.98 | 2.28 | 0.441 | 2.49 |
| CTATGTAGGATAAGGGGGTCATTCAGTTTGAAAG | 4.36 | 4.48 | 2.61 | 5.97 | 5.61 | 5.71 | 5.95 | 3.41 | 5.43 | 4.4 | 5.24 | 3.61 | 5.75 | 11.1 | 5.73 | 2.91 | 3.27 |
| CCTAGTAGGTTACGAGGGGGCATTCAGTGCGAAT | 3.31 | 7.55 | 1.8 | 6.51 | 4.13 | 5.11 | 5.4 | 2.24 | 4.28 | 6.21 | 6.3 | 3.88 | 5.02 | 6.19 | 2.97 | 1.46 | 2.32 |
| CGGAGTAGGTTACGAGGGGGCATTCAGTGCGAAT | 3.18 | 7.21 | 1.72 | 6.48 | 4.04 | 4.95 | 5.18 | 2.85 | 4.32 | 6.26 | 7.82 | 1.69 | 5.02 | 6.07 | 3.15 | 0.639 | 2.54 |
| CTATGTAGGTTAAGGTGGTCATTCAGTTTGAAAG | 1.04 | 1.15 | 0.413 | 1.09 | 3.64 | 5.35 | 4.98 | 2.07 | 4.28 | 7.1 | 7 | 1.36 | 0.913 | 0.758 | 0.941 | 0.483 | 1.53 |
| TCGAATAGGTTACGGGGGCATTCAGGGATGAAGA | 3.92 | 3.9 | 1.2 | 5.78 | 5.11 | 5.71 | 5.84 | 4.46 | 5.39 | 4.48 | 5.46 | 2.1 | 3.82 | 1.8 | 3.69 | 1.33 | 3.33 |
| CCGAGCAGGTTACGAGGGGGCATTCAGTGCGAAT | 2.35 | 7.31 | 1.46 | 6.07 | 3.01 | 0.89 | 1.95 | 0.464 | 1.36 | 1.69 | 2.54 | 1.34 | 5.19 | 4.97 | 3.16 | 0.223 | 2.22 |
| CTATGTAGGTTAAGGGGGTCACTCAGTTTGAAAG | 4.57 | 4.36 | 1.65 | 5.87 | 5.91 | 8.64 | 7.98 | 6.23 | 8.19 | 7.55 | 7.88 | 6 | 5.64 | 10.5 | 5.73 | 3.18 | 3.61 |
| CCGAGTACGTTACGAGGGGGCATTCAGTGCGAAT | 1.3 | 3.11 | 0.927 | 4.03 | 2.23 | 0.00178 | 0.968 | -0.231 | 0.521 | 0.709 | 1.25 | 1.37 | 3.35 | 6.19 | 2.07 | 0.384 | 1.29 |
| TCGAGTAGGTTACGGGGGCATTCAAGGATGAAGA | 2.72 | 3.01 | 0.487 | 4.72 | 4.27 | 6.08 | 5.8 | 3.65 | 4.94 | 4.93 | 6 | 1.38 | 3.1 | 1.06 | 3.21 | 0.0228 | 2.59 |
| CCGAGTAGGTGACGAGGGGGCATTCAGTGCGAAT | 1.24 | 3.03 | 0.595 | 4.26 | 3.3 | 2.94 | 3.3 | 0.701 | 2.23 | 5.58 | 5.86 | 1.39 | 4.21 | 5.4 | 2.76 | 0.823 | 1.75 |
| TCGAGTAGGTTACGGGGGCCTTCAGGGATGAAGA | 1.17 | 1.71 | 0.239 | 4.15 | 2.99 | 2.78 | 3.68 | 1.85 | 2.72 | 4.03 | 4.68 | 0.342 | 1.52 | 0.275 | 1.48 | -0.236 | 1.58 |
| CCGAGTAGGTTACGAGGGGGCATTCATTGCGAAT | 2 | 6.78 | 1.16 | 6.12 | 3.42 | 2.64 | 3.26 | 1.35 | 2.85 | 4.44 | 4.49 | 1.17 | 4.23 | 0.535 | 2.77 | 0.224 | 1.94 |
| TCGAGTAGGTTACGGGGGAATTCAGGGATGAAGA | 0.979 | 1.58 | 0.0777 | 2.86 | 2.8 | 3.75 | 4.02 | 2.24 | 3.53 | 4.46 | 4.91 | 1.34 | 1.33 | 0.36 | 1.17 | -0.238 | 1.62 |
| TCGAGTAGGTGACGGGGGCATTCAGGGATGAAGA | 2.66 | 2.37 | 0.394 | 4.6 | 3.82 | 5.16 | 5.26 | 3.32 | 4.67 | 5.39 | 6.13 | 2.07 | 3.15 | 1.91 | 2.63 | 0.214 | 2.45 |
| TCGAGTAGGTTACGGGGGCATTCGGGGATGAAGA | 3.14 | 3.56 | 0.662 | 5.09 | 4.28 | 6.03 | 5.81 | 3.14 | 4.8 | 5.16 | 5.85 | 3.02 | 3.55 | 2 | 3.36 | 0.243 | 2.54 |
| CTATGTAGTTTAAGGGGGTCATTCAGTTTGAAAG | 4.48 | 4.76 | 3.99 | 6.25 | 5.3 | 4.03 | 5.19 | 2.68 | 4.56 | 3.79 | 4.99 | 4.75 | 5.93 | 13.2 | 5.64 | 2.73 | 3.68 |
| CTATCTAGGTTAAGGGGGTCATTCAGTTTGAAAG | 5.03 | 4.71 | 2.63 | 6.25 | 5.95 | 8.5 | 7.76 | 6.25 | 7.89 | 7.65 | 7.5 | 4.89 | 6 | 13.2 | 6.07 | 2.58 | 3.68 |
| CTATTTAGGTTAAGGGGGTCATTCAGTTTGAAAG | 4.85 | 4.88 | 2.76 | 6.33 | 5.72 | 7.22 | 7.14 | 4.74 | 6.89 | 6.86 | 6.59 | 5.85 | 5.9 | 12.3 | 5.84 | 2.72 | 3.71 |
| CTATGTAGGTTAAGGCGGTCATTCAGTTTGAAAG | 1.17 | 2.21 | 1.95 | 1.37 | 3.24 | 4.29 | 4.25 | 1.38 | 3.3 | 6.74 | 6.69 | 0.855 | 1.37 | 2.41 | 0.782 | -0.289 | 1.62 |
| CCGAGTAGGTTACGAGGGGGCATTTAGTGCGAAT | 2.43 | 7.16 | 1.74 | 6.59 | 3.54 | 1.87 | 3.44 | 1.22 | 2.89 | 4.67 | 4.43 | 1.41 | 4.52 | 2.55 | 3.03 | 0.176 | 2.09 |
| CCGAGTAGGTTACGAGGGGGCCTTCAGTGCGAAT | 0.952 | 2.66 | 0.0596 | 3.94 | 2.44 | 1.5 | 2.53 | 0.553 | 1.8 | 4.2 | 4 | 1.59 | 1.73 | 0.533 | 1.56 | 0.0772 | 1.47 |
| CCGAGTAGGTTACGAGGGGGCATACAGTGCGAAT | 2.06 | 6.92 | 1.29 | 6.04 | 3.52 | 2.73 | 3.69 | 1.1 | 2.54 | 4.86 | 4.23 | 2.45 | 4.27 | 2.55 | 3.03 | 1.01 | 2.15 |
| TCGAGTAGGTTACGAGGGCATTCAGGGATGAAGA | 0.963 | 1.16 | -0.0456 | 0.518 | 2.58 | 3.58 | 3.11 | 1.61 | 2.6 | 3.87 | 4.89 | 0.36 | 1.43 | 0.25 | 1.69 | -0.742 | 1.63 |
| CCGAGTAGGTTACGAAGGGGCATTCAGTGCGAAT | 0.672 | 6.11 | -0.15 | 4.02 | 1.83 | 1.04 | 1.55 | -0.292 | 0.939 | 4.07 | 3.33 | 0.383 | 2.86 | 1.4 | 1.04 | 0.184 | 1.56 |
